Results published in PubChem BioAssay (NCATS).
Inconclusive results are not listed. Values without a mark were called inactive. Calls follow the shape of the full dose curve.

Assay: Cell Viability - SK-N-SH (AID 435);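 also: compound exposure lasted 40 h at 37 °C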
Details: SK-N-SH neuroblastoma cell viability qHTS
From the text: NIH Chemical Genomics Center [NCGC]
NIH Molecular Libraries Screening Centers Network [MLSCN]
National Institutes of Environmental Health Sciences [NIEHS]
National Toxicology Program [NTP]
We have developed a 1536-well cell-based assay for quantitative high throughput screening (qHTS) against a number of cell lines to determine in vitro cytotoxicity of small molecules. This particular assay uses the SK-N-SH cell line which is derived from human neuroblastoma.
NCGC Assay Protocol Summary:
The CellTiter-Glo luminescent cell viability assay (Promega) is a homogeneous method to measure the number of viable cells in culture. The end point readout of this assay is based on quantitation of intracellular ATP, an indicator of metabolic activity, using the luciferase reaction. Luciferase catalyzes the oxidation of beetle Luciferin to oxyluciferin and light in the presence of ATP. The luminescent signal is proportional to amount of ATP present.
Using the CellTiter-Glo luminescent cell viability assay, the amount of cellular ATP was measured in the SK-N-SH cell line with complete culture medium following compound treatment for 40 hours. The assay was performed in opaque white Kalypsys 1536-well plates. In the screen, tamoxifen and doxorubicin were used as positive controls. Library compounds were measured for their ability to cause acute toxicity in the cell line, as reflected by a decrease in intracellular ATP levels, in a concentration-dependent manner. Data were normalized to the controls for basal activity (DMSO only) and 100% inhibition (100 uM tamoxifen). AC50 values were determined from concentration-response data modeled with the standard Hill equation.
qHTS protocol fo CellTiter Glo SK-N-SH cellular assay
[Step] [Parameter] [Value] [Description]
1. Reagent; 5 uL; 1500 SK-N-SH cells/well
2. Time; 5 hr; 37 °C incubation
4. Controls; 23 nL; Tamoxifen 0.34 uM to 100 uM & Doxorubicin 0.02 nM to 100 uM
5. Time; 40 hr; 37 °C incubation
6. Reagent; 5 uL; CellTiter Glo reagent
7. Time; 20 min; Room Temperature
8. Detection; Luminescence; Viewlux plate reader
Keywords: cell viability, cytotoxicity, SK-N-SH cell line, luminescence, NTPHTS, NTPHTS_NCGC, NIEHS, EPA, DSSTox, MLSMR, MLSCN, NIH Roadmap, qHTS, NCGC
Potency is read from the fitted curve at half-maximal effect.

Row | Structure (SMILES) | Potency
1 | O=C=NC1CCCCC1 | > 92 µM
2 | Brc1ccccc1 | > 92 µM
3 | OCC1CO1 (stereo not given) | > 92 µM
4 | S=C=Nc1cccc2ccccc12 | > 92 µM
5 | c1ccc(N=Nc2ccccc2)cc1 | > 92 µM
6 | c1ccc(OP(Oc2ccccc2)Oc2ccccc2)cc1 | > 92 µM
7 | Nc1ccccc1Cl | > 92 µM
8 | ClC1=C(Cl)C2(Cl)C3C4CC(C5OC45)C3C1(Cl)C2(Cl)Cl (stereo not given) | > 92 µM
9 | CCCCCCCC(=O)Cl | > 92 µM
10 | CCCSC(=O)Cl | > 92 µM
11 | Oc1ccc(Cl)cc1Cl | > 92 µM
12 | C=CCc1ccc2c(c1)OCO2 | > 92 µM
13 | N#CCCCl | > 92 µM
14 | Clc1nc(Cl)nc(Cl)n1 | > 92 µM
15 | CCSC(=O)Cl | > 92 µM
16 | ClC(Cl)=C(Cl)Cl | > 92 µM
17 | O=NN(CCO)CCO | > 92 µM
18 | c1ccc2c(c1)CCCC2 | > 92 µM
19 | Cc1cccc([N+](=O)[O-])c1 | > 92 µM
20 | O=S1OCC2C(CO1)C1(Cl)C(Cl)=C(Cl)C2(Cl)C1(Cl)Cl (stereo not given) | > 92 µM

Row | Structure (SMILES) | Potency
21 | CCOc1ccc(N)cc1 | > 92 µM
22 | COc1ccc(C=O)cc1OC | > 92 µM
23 | Clc1ccc2ccccc2c1 | > 92 µM
24 | ClC1=C(Cl)C2(Cl)C3C4C=CC(C4)C3C1(Cl)C2(Cl)Cl (stereo not given) | > 92 µM
25 | NC(=S)Nc1ccccc1 | > 92 µM
26 | CCCCOC(=O)c1ccccc1C(=O)OCCCC | > 92 µM
27 | ClC(Cl)=C(Cl)C(Cl)=C(Cl)Cl | > 92 µM
28 | BrCCBr | > 92 µM
29 | CCN(CC)c1ccccc1 | > 92 µM
30 | Clc1cc(Cl)c(-c2cc(Cl)c(Cl)cc2Cl)cc1Cl | > 92 µM
31 | ClC(Cl)(Cl)c1ccccc1 | > 92 µM
32 | CC(C)(C)OOC(C)(C)C | > 92 µM
33 | CC(Cl)Cl | > 92 µM
34 | C1CCC2CCCCC2C1 (stereo not given) | > 92 µM
35 | Cc1cccc(C#N)c1 | > 92 µM
36 | C=CC(N)=O | > 92 µM
37 | Cc1ccc2ccccc2c1 | > 92 µM
38 | O=[N+]([O-])c1ccc(Cl)c(Cl)c1 | > 92 µM
39 | COC1=CC(=O)O[C@@H](/C=C/c2ccc3c(c2)OCO3)C1 | > 92 µM
40 | Nc1ccc(Br)cc1 | > 92 µM
